Measurements as given in PubChem BioAssay (NCI).
This is part of a sample that, as a whole, favours compounds with a hit. Of some 83,000 tested, about 20% had one in any assay.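 Negative percent growth values reflect cell death: -40 means 40% of the cells present at the start died, and -100 means all died.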 Active and inactive are the calls of the source. The calls were made as follows: active = growth percent below 10; inactive = the rest.

Experiments:
Assay in all cases: NCI-60 one-dose screen, 48 h (100 = growth as untreated, 0 = no growth, -100 = all killed)
Conditions in all cases: 10 µM
SK-MEL-2 melanoma = tested on: SK-MEL-2 melanoma
EKVX NSCLC = tested on: EKVX NSCLC
SN12C renal = tested on: SN12C renal
UO-31 renal = tested on: UO-31 renal
TK-10 renal = tested on: TK-10 renal
ACHN renal = tested on: ACHN renal
CAKI-1 renal = tested on: CAKI-1 renal
A498 renal = tested on: A498 renal
CCRF-CEM leukemia = tested on: CCRF-CEM leukemia
SR leukemia = tested on: SR leukemia
RPMI-8226 leukemia = tested on: RPMI-8226 leukemia
OVCAR-8 ovarian = tested on: OVCAR-8 ovarian
OVCAR-5 ovarian = tested on: OVCAR-5 ovarian
OVCAR-4 ovarian = tested on: OVCAR-4 ovarian
SK-OV-3 ovarian = tested on: SK-OV-3 ovarian
IGROV1 ovarian = tested on: IGROV1 ovarian
OVCAR-3 ovarian = tested on: OVCAR-3 ovarian
NCI/ADR-RES ovarian = tested on: NCI/ADR-RES ovarian
HS 578T breast = tested on: HS 578T breast
MOLT-4 leukemia = tested on: MOLT-4 leukemia

Measured: growth

CN(C)c1ccc(/C=C/c2nc3ccccc3c(=O)n2CC(=O)Nc2ccccc2)cc1
inactive: SK-MEL-2 melanoma 71.4% | EKVX NSCLC 63.6% | SN12C renal 39% | UO-31 renal 54.3% | TK-10 renal 95% | ACHN renal 18.8% | CAKI-1 renal 24.4% | A498 renal 70.5% | CCRF-CEM leukemia 90% | SR leukemia 75.5% | RPMI-8226 leukemia 64.3% | OVCAR-8 ovarian 25.9% | OVCAR-5 ovarian 89.1% | OVCAR-4 ovarian 35.5% | SK-OV-3 ovarian 92% | IGROV1 ovarian 76.2% | OVCAR-3 ovarian 26.4% | NCI/ADR-RES ovarian 30.4%

C/C(=N\N=C\c1ccc(N(C)C)cc1)c1ccc2c(c1)Nc1ccccc1S2
inactive: SK-MEL-2 melanoma 84.6% | EKVX NSCLC 47.1% | SN12C renal 49.8% | UO-31 renal 57.4% | TK-10 renal 70.6% | ACHN renal 50.8% | CAKI-1 renal 56.5% | A498 renal 86.4% | CCRF-CEM leukemia 59.5% | SR leukemia 50% | RPMI-8226 leukemia 48.5% | OVCAR-8 ovarian 38.5% | OVCAR-5 ovarian 57.4% | OVCAR-4 ovarian 17.4% | SK-OV-3 ovarian 87.8% | IGROV1 ovarian 68.9% | OVCAR-3 ovarian 44.5% | HS 578T breast 18.7% | NCI/ADR-RES ovarian 26.6%

COc1csc(/C=N/NC(=O)c2[nH]c3ccc(Br)cc3c2-c2ccccc2)c1
active: SN12C renal 5.51% | CAKI-1 renal 9.49% | CCRF-CEM leukemia -2.42% | MOLT-4 leukemia 1.69% | RPMI-8226 leukemia 6.04% | OVCAR-3 ovarian 6.96% | HS 578T breast -1.74% | NCI/ADR-RES ovarian -35.2%
inactive: SK-MEL-2 melanoma 10.3% | EKVX NSCLC 49.2% | UO-31 renal 36.7% | TK-10 renal 32.8% | ACHN renal 19.1% | A498 renal 57.8% | OVCAR-5 ovarian 17.5% | OVCAR-4 ovarian 30.3% | SK-OV-3 ovarian 26.3% | IGROV1 ovarian 22%

CO[C@@H]1CSS[C@H]1Cn1nc(-c2ccc(Oc3ccccc3)cc2)c2c(N)ncnc21
inactive: SK-MEL-2 melanoma 64.7% | EKVX NSCLC 42.8% | SN12C renal 73.9% | UO-31 renal 27.2% | TK-10 renal 45.5% | ACHN renal 68.2% | CAKI-1 renal 47.6% | A498 renal 67% | CCRF-CEM leukemia 10.7% | MOLT-4 leukemia 14% | RPMI-8226 leukemia 34.3% | OVCAR-8 ovarian 82.9% | OVCAR-5 ovarian 82.3% | SK-OV-3 ovarian 30.2% | IGROV1 ovarian 80.4% | OVCAR-3 ovarian 104% | HS 578T breast 72.6% | NCI/ADR-RES ovarian 65.8%

O=C(Nc1nc2ccc([N+](=O)[O-])cc2s1)Nc1ccccc1I
inactive: TK-10 renal 10.8% | OVCAR-4 ovarian 14.4% | IGROV1 ovarian 19.7%
active: SK-MEL-2 melanoma -21.6% | EKVX NSCLC -8.48% | SN12C renal 1.18% | UO-31 renal 0.855% | ACHN renal -0.408% | CAKI-1 renal -19.5% | A498 renal -8.67% | CCRF-CEM leukemia 3.88% | MOLT-4 leukemia 1.39% | RPMI-8226 leukemia -27.9% | OVCAR-5 ovarian 5.55% | SK-OV-3 ovarian -7.59% | HS 578T breast 9.12% | NCI/ADR-RES ovarian -5.83%

O=C(Nc1ccncc1)c1ccc(-n2c(=O)[nH]c3ccccc3c2=O)cc1
active: CCRF-CEM leukemia -31.5%
inactive: SK-MEL-2 melanoma 91.9% | EKVX NSCLC 94.2% | SN12C renal 90.5% | UO-31 renal 87.3% | TK-10 renal 103% | ACHN renal 96.2% | CAKI-1 renal 87.3% | A498 renal 114% | RPMI-8226 leukemia 100% | OVCAR-8 ovarian 96% | OVCAR-5 ovarian 100% | OVCAR-4 ovarian 93.3% | SK-OV-3 ovarian 99.3% | IGROV1 ovarian 107% | OVCAR-3 ovarian 113% | HS 578T breast 92.4% | NCI/ADR-RES ovarian 103%

CN1C/C(=C\c2ccc(O)cc2O)c2[o+]c3cc(O)ccc3cc2C1
active: SR leukemia 2.85%
inactive: SK-MEL-2 melanoma 46.5% | EKVX NSCLC 78% | SN12C renal 39.9% | UO-31 renal 63.6% | TK-10 renal 82.4% | ACHN renal 71.9% | CAKI-1 renal 70.1% | A498 renal 117% | CCRF-CEM leukemia 41.1% | RPMI-8226 leukemia 33% | OVCAR-8 ovarian 62.7% | OVCAR-5 ovarian 72.1% | OVCAR-4 ovarian 68.2% | SK-OV-3 ovarian 105% | IGROV1 ovarian 34.8% | HS 578T breast 50.1% | NCI/ADR-RES ovarian 107%

COc1ccc(CN2[C@@H](C(=O)NCc3ccc(C(=O)NO)cc3)Cc3c([nH]c4ccccc34)[C@@H]2C)cc1
inactive: EKVX NSCLC 11.9% | SN12C renal 29.8% | UO-31 renal 36% | TK-10 renal 16.5% | ACHN renal 36% | CAKI-1 renal 39.5% | CCRF-CEM leukemia 15.8% | SR leukemia 14.5% | RPMI-8226 leukemia 20.1% | OVCAR-8 ovarian 27.9% | OVCAR-4 ovarian 40.1% | IGROV1 ovarian 12.4% | OVCAR-3 ovarian 11.1% | NCI/ADR-RES ovarian 68.8%
active: SK-MEL-2 melanoma 2.82% | A498 renal -5.13% | OVCAR-5 ovarian 4.29% | SK-OV-3 ovarian -8.39% | HS 578T breast -5.59%

Brc1ccc(/C=N/Nc2ncnc3sc4c(c23)CCN(Cc2ccccc2)C4)cc1
inactive: SK-MEL-2 melanoma 112% | EKVX NSCLC 94.2% | SN12C renal 64.4% | UO-31 renal 73.9% | TK-10 renal 125% | ACHN renal 56.5% | CAKI-1 renal 70% | A498 renal 117% | CCRF-CEM leukemia 22.5% | MOLT-4 leukemia 46.2% | RPMI-8226 leukemia 48.5% | OVCAR-5 ovarian 99.9% | OVCAR-4 ovarian 43.7% | SK-OV-3 ovarian 107% | IGROV1 ovarian 94.6% | OVCAR-3 ovarian 33% | HS 578T breast 48.3% | NCI/ADR-RES ovarian 68.8%

O=C(CS(=O)(=O)c1oc(-c2ccc(Cl)cc2)nc1S(=O)(=O)c1ccccc1)N1CCCC1
active: SN12C renal -26.2% | UO-31 renal -100% | TK-10 renal -94.5% | ACHN renal -100% | CAKI-1 renal -98.7% | CCRF-CEM leukemia -45% | RPMI-8226 leukemia -13.8% | OVCAR-8 ovarian -31.8% | OVCAR-5 ovarian -51.4% | OVCAR-4 ovarian -90.1% | OVCAR-3 ovarian -90.1% | NCI/ADR-RES ovarian 9.98%
inactive: SK-MEL-2 melanoma 82.8% | EKVX NSCLC 74.9% | A498 renal 110% | SK-OV-3 ovarian 97.9% | IGROV1 ovarian 74.4% | HS 578T breast 60.2%

COc1ccc(-c2c(N)c(=O)n(C)c3ccccc23)cc1
inactive: SK-MEL-2 melanoma 77.4% | EKVX NSCLC 52.4% | SN12C renal 52.8% | UO-31 renal 29.7% | TK-10 renal 118% | ACHN renal 59.4% | CAKI-1 renal 62.1% | A498 renal 110% | CCRF-CEM leukemia 54.6% | SR leukemia 36.3% | RPMI-8226 leukemia 25.1% | OVCAR-8 ovarian 73.9% | OVCAR-5 ovarian 76.7% | OVCAR-4 ovarian 56.5% | SK-OV-3 ovarian 100% | IGROV1 ovarian 46.5% | OVCAR-3 ovarian 51.5% | HS 578T breast 66.9% | NCI/ADR-RES ovarian 58.5%

O=C(NO)c1ccc(-c2nc3ccc4[nH]ncc4c3c3c2CCCC3)cc1
active: SK-MEL-2 melanoma -89.7% | EKVX NSCLC -19.4% | SN12C renal -13.8% | UO-31 renal -15.8% | ACHN renal 2.16% | CAKI-1 renal -0.924% | A498 renal -49.1% | CCRF-CEM leukemia 5.08% | SR leukemia -13.8% | OVCAR-8 ovarian -16.7% | OVCAR-5 ovarian -1.66% | OVCAR-4 ovarian -4.75% | IGROV1 ovarian -18.9% | OVCAR-3 ovarian -57% | HS 578T breast -29.8% | NCI/ADR-RES ovarian -4.37%
inactive: TK-10 renal 20.2% | SK-OV-3 ovarian 21.1%

CCOc1ccc(/C=N/NC(=O)Cn2nc(Cc3ccc([N+](=O)[O-])cc3)c3onc(C)c3c2=O)cc1
active: UO-31 renal -48.1% | TK-10 renal -12.2% | ACHN renal -68% | CAKI-1 renal -9.88% | OVCAR-8 ovarian -16.5% | OVCAR-4 ovarian -34.8% | OVCAR-3 ovarian -37.5% | HS 578T breast -7.55%
inactive: SK-MEL-2 melanoma 51.9% | EKVX NSCLC 16.3% | SN12C renal 11.2% | A498 renal 45.1% | CCRF-CEM leukemia 89.3% | SR leukemia 62.7% | RPMI-8226 leukemia 68.9% | OVCAR-5 ovarian 43.8% | SK-OV-3 ovarian 91.3% | IGROV1 ovarian 27.6% | NCI/ADR-RES ovarian 19.4%

CC1CC(c2ccc(N(C)C)cc2)=NN1c1nc(O)c(C2=c3cc(Br)ccc3=NC2=O)s1 (configuration not stated)
inactive: SK-MEL-2 melanoma 98.9% | EKVX NSCLC 61.9% | SN12C renal 106% | UO-31 renal 78.3% | TK-10 renal 94.4% | ACHN renal 92.2% | CAKI-1 renal 101% | A498 renal 103% | CCRF-CEM leukemia 29.8% | SR leukemia 67.6% | RPMI-8226 leukemia 28.1% | OVCAR-8 ovarian 83% | OVCAR-5 ovarian 123% | OVCAR-4 ovarian 94.5% | SK-OV-3 ovarian 91.3% | IGROV1 ovarian 110% | OVCAR-3 ovarian 73.6% | HS 578T breast 70%
active: NCI/ADR-RES ovarian 7.99%

Cc1ccc(C(=O)N/C(=C2/OCCN2C)[P+](c2ccccc2)(c2ccccc2)c2ccccc2)cc1
inactive: SK-MEL-2 melanoma 81.1% | EKVX NSCLC 75.4% | SN12C renal 86% | UO-31 renal 85.4% | TK-10 renal 102% | ACHN renal 114% | CAKI-1 renal 102% | A498 renal 122% | CCRF-CEM leukemia 73.5% | SR leukemia 79.5% | RPMI-8226 leukemia 25.6% | OVCAR-5 ovarian 96.3% | OVCAR-4 ovarian 69.8% | SK-OV-3 ovarian 104% | IGROV1 ovarian 69.9% | OVCAR-3 ovarian 54.5% | HS 578T breast 79.6% | NCI/ADR-RES ovarian 101%

COc1ccccc1NCc1ccc(CO)n1-c1ccc(C)cc1
inactive: SK-MEL-2 melanoma 104% | EKVX NSCLC 98.9% | SN12C renal 86.8% | UO-31 renal 60.3% | TK-10 renal 107% | ACHN renal 93.3% | CAKI-1 renal 79.9% | A498 renal 123% | CCRF-CEM leukemia 86.3% | RPMI-8226 leukemia 85.8% | OVCAR-8 ovarian 101% | OVCAR-5 ovarian 111% | OVCAR-4 ovarian 97.7% | SK-OV-3 ovarian 81.5% | IGROV1 ovarian 91.5% | OVCAR-3 ovarian 95.6% | HS 578T breast 98% | NCI/ADR-RES ovarian 95.9%
